The test concerns Trichuris muris adult worms. Briefly: mean motility score (Paragon pixel variance) of adult worms (arbitrary units); higher = more motile worms, i.e. less anthelmintic effect; extreme values may be limits of the assay. The settings on record: 100 µM; 24 h. In a few lines: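 Each drug was tested with three worms in three wells, run over three separate occasions and vehicle and positive controls included. The worms were single adult Trichuris muris from infected NOD SCID mice, held for 24 h at 37°C and 5% CO2 in 100 μL RPMI-1640 with antibiotics and drug at 100 μM (1% v/v DMSO) in 96-well plates. Motility score was derived by Paragon pixel-variance analysis of films from an automated phenotyping platform and averaged over replicate wells.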
On to `Nc1ccn([C@H]2CC[C@@H](CO)O2)c(=O)n1` [zalcitabine], for which the mean motility score was determined as 3920.
For `CC(N/C(=N/C#N)Nc1ccncc1)C(C)(C)C.O` (stereo not drawn) [pinacidil monohydrate] the value was 2490; for `C[C@@H](C(=O)O)c1ccc(-c2ccccc2)c(F)c1` [tarenflurbil], 2130; for `O=C1CCc2ccc(OCCCCN3CCN(c4cccc(Cl)c4Cl)CC3)cc2N1` [aripiprazole], 3030.
The value for `Cc1ccnc2c1NC(=O)c1cccnc1N2C1CC1` [nevirapine] was 2540; that for `CCN(CC)CCOC(=O)c1ccc(N)cc1.Cl` [procaine hydrochloride] was 3750; that for `N[C@@H]1CONC1=O` [cycloserine] was 3930.
The value for `CN1CCC[C@H]1c1cccnc1` [nicotine] was 0; that for `CO[C@@]1(NC(=O)CSCC#N)C(=O)N2C(C(=O)[O-])=C(CSc3nnnn3C)CS[C@@H]21.[Na+]` [cefmetazole sodium] was 2040; that for `Cc1ccc(N(C=C2NCCN2)c2cccc(O)c2)cc1` [phentolamine] was 2960.
`CCCCCCCCCC(=O)OC1(c2ccc(Cl)cc2)CCN(CCCC(=O)c2ccc(F)cc2)CC1` [haloperidol decanoate] displayed a mean motility score of 4450.
For `Nc1nc(N)c2nc(-c3ccccc3)c(N)nc2n1` [triamterene] the value was 2070.
For the molecule `O=c1ccc2ccccc2o1` [coumarin], the mean motility score is 3690.
The value for `Cc1ccc(-c2cc(C(F)(F)F)nn2-c2ccc(S(N)(=O)=O)cc2)cc1` [celecoxib] was 0; that for `O=C(O)Cc1ccc(-c2ccccc2)cc1` [felbinac] was 3440.
For `Cc1nc2ccc(CN(C)c3ccc(C(=O)N[C@@H](CCC(=O)O)C(=O)O)s3)cc2c(=O)[nH]1` [raltitrexed] the value was 3030; for `Oc1ccc(O)cc1` [hydroquinone], 4230.
The value for `C[C@H](Cc1cc2c(c(C(N)=O)c1)N(CCCO)CC2)NCCOc1ccccc1OCC(F)(F)F` [silodosin] was 3810; that for `COc1cc2nc(N3CCN(C(=O)C4CCCO4)CC3)nc(N)c2cc1OC.Cl` (stereo not drawn) [terazosin hydrochloride] was 2970; that for `CCOC(=O)C1=C(C)NC(C)=C(C(=O)OC)C1c1cccc([N+](=O)[O-])c1` (stereo not drawn) [nitrendipine] was 0.
Regarding `Cc1nc2n(c(=O)c1CCN1CCC(c3noc4cc(F)ccc34)CC1)CCCC2` [risperidone], the mean motility score was found to be 2130.
For `COc1ccc([C@@H]2Sc3ccccc3N(CCN(C)C)C(=O)[C@@H]2OC(C)=O)cc1` [diltiazem] the value was 2070; for `C[C@@H](Oc1cc(-c2cnn(C3CCNCC3)c2)cnc1N)c1c(Cl)ccc(F)c1Cl` [crizotinib], 284.
